# Experimental data taken from PubChem BioAssay (NCATS).
# Inconclusive results are not listed. Calls of active or inactive are those of the source. Calls follow the shape of the dose curve; as a rule, active = well fitted cell-killing curve with a large enough effect; inconclusive = small, poorly fitted or top-dose-only effect; inactive = flat fitted curve, though single readings scatter.
# Test: qHTS of pediatric cancer cell lines to identify multiple opportunities for drug repurposing: Primary screen for RD cells (AID 1347104); also: nearly all actives have a fitted effect of over 55% in size
# Conditions: RD rhabdomyosarcoma viability, CellTiter-Glo luminescence, 48 h; series mostly up to 46 µM
# Outline: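 Plated cells (500-1,000 per well, growth media) were allowed to settle for 5 hours, treated with compound dilutions for 48 hours, then lysed with CellTiter-Glo for 15 min at room temperature before luminescence reading.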
# Potency is read from the fitted curve at half-maximal effect.
row,SMILES,Potency
1,CO[C@H]1/C=C\O[C@@]2(C)Oc3c(C)c(O)c4c(O)c(c(C=NN5CCN(C6CCCC6)CC5)c(O)c4c3C2=O)NC(=O)C(C)=CC=C[C@H](C)[C@H](O)[C@@H](C)[C@@H](O)[C@@H](C)[C@H](OC(C)=O)[C@H]1C,0.209 µM (active)
2,O=C(O)Cc1cccc(OCCCN(Cc2cccc(C(F)(F)F)c2Cl)CC(c2ccccc2)c2ccccc2)c1,33.2 µM (active)
3,CN1CC(=O)NC1=NC(=O)Nc1cccc(Cl)c1,inactive
4,O=c1[nH]c(=O)n([C@H]2C[C@@H](O)[C@@H](CO)O2)cc1I,inactive
5,CCC(=O)OCC(=O)[C@@]1(OC(=O)CC)[C@@H](C)C[C@@H]2[C@H]3CCC4=CC(=O)C=C[C@]4(C)[C@@]3(F)[C@@H](O)C[C@@]21C,6.62 µM (active)
6,CC(C)C[C@H](NC(=O)c1cc2ccccc2s1)C(=O)N1CCN(C(=O)[C@H](CO)NS(=O)(=O)c2ccc(Cl)cc2Cl)CC1,29.6 µM (active)
7,CC1(C)[C@H]2CC[C@]3(C)[C@@H](C(=O)C=C4[C@@H]5C[C@@](C)(C(=O)O)CC[C@]5(C)CC[C@]43C)[C@@]2(C)CC[C@@H]1O,inactive
8,N#CC(=C1Nc2ccccc2S1)c1ccnc(OCc2ccc(CN3CCOCC3)cc2)n1,0.662 µM (active)
9,CC[C@H](C=C[C@@H](C)[C@H]1CC[C@H]2[C@@H]3CC=C4C[C@@H](O)CC[C@]4(C)[C@@H]3CC[C@]12C)C(C)C,inactive
10,Nc1[nH]nc2nnc(-c3c(-c4ccccc4)nn4ccccc34)cc12,11.8 µM (active)
11,CN1CCC(COc2cnc(-c3cccc(Cn4nc(-c5cccc(C#N)c5)ccc4=O)c3)nc2)CC1,4.69 µM (active)
12,CC[C@@H]([C@H](C)O)n1ncn(-c2ccc(N3CCN(c4ccc(OCC5CO[C@@](Cn6cncn6)(c6ccc(F)cc6F)C5)cc4)CC3)cc2)c1=O (some centres not stated),20.9 µM (active)
